Measured values: PubChem BioAssay (NCATS)
Inconclusive results are not listed. A call without a number means that no potency is given here. Unmarked numbers belong to inactive results. Calls of active or inactive are those of the source. Calls come from the whole dose curve; as a rule, active = well fitted curve in the direction sought with a large enough effect; inconclusive = small, poorly fitted or top-dose-only effect, or another doubt; inactive = no such curve, though single readings can be large; an effect the other way counts as inactive or inconclusive. Where a SMILES comes first, the peptide text is derived from it. [ ]: non-standard residue; d: D form. The star is where a group is joined. Fmoc = O=C(OCC1c2ccccc2-c2ccccc21)*; AMC = Cc1cc(=O)oc2cc(N*)ccc12; Cha = N[CH](CC1CCCCC1)C(=O)O; Boc = CC(C)(C)OC(=O)*

Legend:
[1] = system: Zika virus NS2B-NS3 protease; assay: Primary screen GU AMC qHTS for Zika virus inhibitors (AID 1347154); note: nearly all actives have a fitted effect of over 70% in size
How it was run: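 Unlinked Zika NS2B hydrophilic domain/NS3 protease domain noncovalent complex (25 nM final) in 10 mM Tris-HCl pH 8.0, 0.01% Tween 20, with AMC peptide substrate. Fluorescence (ex 340, em 450 nm) change over 15 min, room temperature; percent inhibition fitted to 4-parameter Hill equation.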

[2] = Primary qHTS for small molecule stabilizers of the endoplasmic reticulum resident proteome: Secreted ER Calcium Modulated Protein (SERCaMP) assay (AID 1508630)
How it was run: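 The SH-SY5Y reporter protocol was run at 3 concentrations up to 38.3 uM (primary) or 11 concentrations (follow-up): 16 h compound, 100 nM thapsigargin for 4 h, then extracellular luciferase luminescence.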
Potency is the fitted concentration of half-maximal effect.

Row | SMILES | Potency [1] | Potency [2] | activity change, negative = inhibition [1] | activity change, negative = inhibition [2]
1 | CC1c2ccccc2CN1CC1=NCCN1 (stereo not drawn) | inactive | inactive | – | –
2 | CC(C)n1nnc2cc(C(=O)O)ccc21 | inactive | inactive | – | –
3 | COc1oc(=O)c2cc(N)ccc2c1Cl | inactive | inactive | – | –
4 | CCCC1OC2CC3C4CCC5=CC(=O)C=CC5(C)C4C(O)CC3(C)C2(C(=O)CO)O1 (stereo not drawn) | inactive | inactive | – | –
5 | COc1ccc(CCNC(=O)C(=O)c2c[nH]c3ccccc23)cc1 | inactive | inactive | – | –
6 | O=C(NCCCCCCNC(=O)ON=C1CCCCC1)ON=C1CCCCC1 | inactive | inactive | – | –
7 | CCCCCCCCCCCCC/C=C/[C@@H](O)[C@H](CO)NC(=O)CCCCCCCCCCCCCCC | – | – | 22% [at 6.83 µM] | -18.7% [at 3.88 µM]
8 | CC(=O)NC1C(OC2OC(CC(O)C3OC([N+]4=CCC(=O)NC4=O)C(O)C3O)C(O)C(O)C2NC(=O)/C=C/CCCCCCCCC(C)C)OC(CO)C(O)C1O (stereo not drawn) | inactive | 1 µM (active) | – | –
9 | CC(C)[C@H](NC(=O)CNC(=O)OC(C)(C)C)C(=O)N[C@H](C=O)C(C)C (Boc-Gly-Val-Val-aldehyde) | inactive | inactive | – | –
10 | C[C@H](NC(=O)CNC(=O)[C@@H](NC(=O)[C@H](Cc1ccccc1)NC(=O)CNC(=O)CNC(=O)[C@@H](N)Cc1ccccc1)[C@@H](C)O)C(=O)N[C@@H](CCCN=C(N)N)C(=O)N[C@@H](CCCCN)C(=O)N[C@@H](CO)C(=O)N[C@@H](C)C(=O)N[C@@H](CCCN=C(N)N)C(=O)N[C@H](CN)CCCCN (HELM PEPTIDE1{F.G.G.F.T.G.A.R.K.S.A.R.[NCCCC[C@@H](CN)N[*:1]]}$$$$V2.0) | – | – | 1.78% [at 6.83 µM] | -10.3% [at 3.88 µM]
11 | O=C(O)c1ccncc1 | inactive | inactive | – | –
12 | CCCCC(C)(C)[C@H](O)/C=C/[C@H]1[C@H](O)CC(=O)[C@@H]1C/C=C\CCCC(=O)O | – | – | 5.54% [at 6.83 µM] | 8.87% [at 3.88 µM]
13 | CCCCC[C@H](O)/C=C/C=C\CCCCCCCC(=O)O | inactive | inactive | – | –
14 | CC(C)[C@@H]1NC(=O)[C@H](Cc2ccccc2)NC(=O)[C@@H](CC(=O)O)NC(=O)CNC(=O)[C@H](CCCNC(=N)N)NC1=O | inactive | inactive | – | –
15 | CCCCCCCCCCC1=C(C)C(=O)C(OC)=C(OC)C1=O | inactive | inactive | – | –
16 | CC(C)C[C@H](NC(=O)[C@H](Cc1ccccc1)NC(=O)CNC(=O)CNC(=O)[C@@H](N)Cc1ccc(O)cc1)C(=O)N[C@@H](CCCN=C(N)N)C(=O)N[C@@H](CCCN=C(N)N)C(=O)N[C@@H](CCC(N)=O)C(=O)N[C@@H](Cc1ccccc1)C(=O)N[C@@H](CCCCN)C(=O)N[C@H](C(=O)N[C@H](C(=O)N[C@H](C(=O)O)[C@@H](C)O)C(C)C)C(C)C | – | – | 3.02% [at 6.83 µM] | -2% [at 3.88 µM]
17 | CC(O)(C(=O)Nc1ccc(S(=O)(=O)c2ccccc2)cc1)C(F)(F)F (stereo not drawn) | inactive | inactive | – | –
18 | O=Cc1c2[nH]c3ccccc3c2cc2[nH]c3ccccc3c12 | inactive | inactive | – | –
19 | Cc1cc(=O)oc2cc(NC(=O)C(CCCCN)NC(=O)C(CC3CCCCC3)NC(=O)OCC3c4ccccc4-c4ccccc43)ccc12 (stereo not drawn) (Fmoc-[Cha]-Lys-{AMC}; configuration not given here) | 18.9 µM (active) | inactive | – | –
20 | CC(C)OC(=O)c1cn(Cc2c(F)cccc2F)c2sc(-c3ccc(NC(=O)C(C)C)cc3)c(CN(C)Cc3ccccc3)c2c1=O | inactive | inactive | – | –
21 | CO[C@H]1C[C@@H]2CC[C@@H](C)[C@@](O)(O2)C(=O)C(=O)N2CCCC[C@H]2C(=O)OC([C@H](C)C[C@@H]2CC[C@@H](O)[C@H](OC)C2)CC(=O)[C@H](C)/C=C(\C)[C@@H](O)[C@@H](OC)C(=O)[C@H](C)C[C@H](C)/C=C/C=C/C=C/1C (stereo partly drawn) | inactive | inactive | – | –
22 | COC(=O)[C@H](Cc1ccc(C#Cc2ccccc2)cc1)NC(=O)C[C@H]1CCCN(C(=N)N)C1 | inactive | inactive | – | –
23 | CC1=C(/C=C/C(C)=C\C=C\C(C)=C\C(=O)O)C(C)(C)CCC1 | inactive | inactive | – | –
24 | CC12CCC3c4ccc(O)cc4CCC3C1CCC2O (stereo not drawn) | inactive | inactive | – | –
